Numbering of substitutions follows the chain as printed; changes in the protein carry UniProt numbers. Whole data set: some 16,000 sequences, median “ka relative to ugcaugu” near 0.096, cut for the highest 2% near 0.35. Many of the other results were omitted from the sample, so the highest values are more common in it than they were.
T1: RBFOX1 RRM RbFoxmut (Fox-RRM*) (Homo sapiens, UniProt Q9NWB1 109-208, R118D;E147R;N151S;E152T)
T1 sequence: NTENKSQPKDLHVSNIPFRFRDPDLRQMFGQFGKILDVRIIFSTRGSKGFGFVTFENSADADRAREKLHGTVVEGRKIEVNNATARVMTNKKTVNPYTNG

B1: GGUGCCG (DNA:RNA)
RNA: GGGAGACCGGAAUUCAGAUUGUCCGGUGCCGUUAAAUCCCGUCGUAGCCACCA
DNA 1: CAATCTGAATTCCGGTCTCCC
DNA 2: TGGTGGCTACGACGGGATT
B2: CCCAUAA (DNA:RNA)
RNA: GGGAGACCGGAAUUCAGAUUGUCCCCCAUAAUUAAAUCCCGUCGUAGCCACCA
DNA 1: CAATCTGAATTCCGGTCTCCC
DNA 2: TGGTGGCTACGACGGGATT
B3: CGUUUAU (DNA:RNA)
RNA: B2 RNA with C26G, C27U, A28U, A31U
DNA 1: CAATCTGAATTCCGGTCTCCC
DNA 2: TGGTGGCTACGACGGGATT
B4: GCAUAUG (DNA:RNA)
RNA: B1 RNA with G26C, U27A, G28U, C29A, C30U
DNA 1: CAATCTGAATTCCGGTCTCCC
DNA 2: TGGTGGCTACGACGGGATT
B5: GCGCGCA (DNA:RNA)
RNA: B2 RNA with C25G, C27G, A28C, U29G, A30C
DNA 1: CAATCTGAATTCCGGTCTCCC
DNA 2: TGGTGGCTACGACGGGATT
B6: GUCCGUC (DNA:RNA)
RNA: B2 RNA with C25G, C26U, A28C, U29G, A30U, A31C
DNA 1: CAATCTGAATTCCGGTCTCCC
DNA 2: TGGTGGCTACGACGGGATT
B7: GCGCAUA (DNA:RNA)
RNA: B2 RNA with C25G, C27G, A28C, U29A, A30U
DNA 1: CAATCTGAATTCCGGTCTCCC
DNA 2: TGGTGGCTACGACGGGATT
B8: GCACAUG (DNA:RNA)
RNA: B1 RNA with G26C, U27A, G28C, C29A, C30U
DNA 1: CAATCTGAATTCCGGTCTCCC
DNA 2: TGGTGGCTACGACGGGATT
B9: GCGCAUG (DNA:RNA)
RNA: B1 RNA with G26C, U27G, G28C, C29A, C30U
DNA 1: CAATCTGAATTCCGGTCTCCC
DNA 2: TGGTGGCTACGACGGGATT
B10: GCAUGUC (DNA:RNA)
RNA: B2 RNA with C25G, C27A, A28U, U29G, A30U, A31C
DNA 1: CAATCTGAATTCCGGTCTCCC
DNA 2: TGGTGGCTACGACGGGATT
B11: GCAGAUG (DNA:RNA)
RNA: B1 RNA with G26C, U27A, C29A, C30U
DNA 1: CAATCTGAATTCCGGTCTCCC
DNA 2: TGGTGGCTACGACGGGATT
B12: GCAUGUG (DNA:RNA)
RNA: B1 RNA with G26C, U27A, G28U, C29G, C30U
DNA 1: CAATCTGAATTCCGGTCTCCC
DNA 2: TGGTGGCTACGACGGGATT
B13: GGCUGGU (DNA:RNA)
RNA: B1 RNA with U27C, G28U, C29G, C30G, G31U
DNA 1: CAATCTGAATTCCGGTCTCCC
DNA 2: TGGTGGCTACGACGGGATT
B14: GAAGAAG (DNA:RNA)
RNA: B1 RNA with G26A, U27A, C29A, C30A
DNA 1: CAATCTGAATTCCGGTCTCCC
DNA 2: TGGTGGCTACGACGGGATT
B15: CACGUCA (DNA:RNA)
RNA: B2 RNA with C26A, A28G, A30C
DNA 1: CAATCTGAATTCCGGTCTCCC
DNA 2: TGGTGGCTACGACGGGATT
B16: CCUUCGA (DNA:RNA)
RNA: B2 RNA with C27U, A28U, U29C, A30G
DNA 1: CAATCTGAATTCCGGTCTCCC
DNA 2: TGGTGGCTACGACGGGATT
B17: GUGCUCC (DNA:RNA)
RNA: B1 RNA with G26U, U27G, G28C, C29U, G31C
DNA 1: CAATCTGAATTCCGGTCTCCC
DNA 2: TGGTGGCTACGACGGGATT
B18: CCUGGUG (DNA:RNA)
RNA: B1 RNA with G25C, G26C, C29G, C30U
DNA 1: CAATCTGAATTCCGGTCTCCC
DNA 2: TGGTGGCTACGACGGGATT
B19: UGGGUUG (DNA:RNA)
RNA: B1 RNA with G25U, U27G, C29U, C30U
DNA 1: CAATCTGAATTCCGGTCTCCC
DNA 2: TGGTGGCTACGACGGGATT
B20: UGGGUGU (DNA:RNA)
RNA: B1 RNA with G25U, U27G, C29U, C30G, G31U
DNA 1: CAATCTGAATTCCGGTCTCCC
DNA 2: TGGTGGCTACGACGGGATT
B21: UGGGGUG (DNA:RNA)
RNA: B1 RNA with G25U, U27G, C29G, C30U
DNA 1: CAATCTGAATTCCGGTCTCCC
DNA 2: TGGTGGCTACGACGGGATT
B22: UGGGUCG (DNA:RNA)
RNA: B1 RNA with G25U, U27G, C29U
DNA 1: CAATCTGAATTCCGGTCTCCC
DNA 2: TGGTGGCTACGACGGGATT
B23: CUGGGUG (DNA:RNA)
RNA: B1 RNA with G25C, G26U, U27G, C29G, C30U
DNA 1: CAATCTGAATTCCGGTCTCCC
DNA 2: TGGTGGCTACGACGGGATT
B24: UGGUGUG (DNA:RNA)
RNA: B1 RNA with G25U, U27G, G28U, C29G, C30U
DNA 1: CAATCTGAATTCCGGTCTCCC
DNA 2: TGGTGGCTACGACGGGATT
B25: UGGUCCG (DNA:RNA)
RNA: B1 RNA with G25U, U27G, G28U
DNA 1: CAATCTGAATTCCGGTCTCCC
DNA 2: TGGTGGCTACGACGGGATT
B26: UGUGGUG (DNA:RNA)
RNA: B1 RNA with G25U, C29G, C30U
DNA 1: CAATCTGAATTCCGGTCTCCC
DNA 2: TGGTGGCTACGACGGGATT
B27: UGUUGGG (DNA:RNA)
RNA: B1 RNA with G25U, G28U, C29G, C30G
DNA 1: CAATCTGAATTCCGGTCTCCC
DNA 2: TGGTGGCTACGACGGGATT
B28: UGGGUCC (DNA:RNA)
RNA: B1 RNA with G25U, U27G, C29U, G31C
DNA 1: CAATCTGAATTCCGGTCTCCC
DNA 2: TGGTGGCTACGACGGGATT
B29: UGGGGGG (DNA:RNA)
RNA: B1 RNA with G25U, U27G, C29G, C30G
DNA 1: CAATCTGAATTCCGGTCTCCC
DNA 2: TGGTGGCTACGACGGGATT
B30: GGUUCAA (DNA:RNA)
RNA: B1 RNA with G28U, C30A, G31A
DNA 1: CAATCTGAATTCCGGTCTCCC
DNA 2: TGGTGGCTACGACGGGATT
B31: CCGCUAC (DNA:RNA)
RNA: B2 RNA with C27G, A28C, A31C
DNA 1: CAATCTGAATTCCGGTCTCCC
DNA 2: TGGTGGCTACGACGGGATT

Each binder was assayed against T1, RBFOX1 RRM RbFoxmut (Fox-RRM*) (assay: EMSA; HiTS-Eq, 1 nM pool, 10 min; buffer printed only for the single-RNA assays: 10 mM Tris pH 7.5, 150 mM NaCl, 3.4 mM EDTA, 0.001% NP-40, 30 C). Conditions: tags: His6 N-terminal (pET28a); label: 5' 32P.
Procedure, shortened: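 Purified wild-type or mutant RbFox RRM at increasing concentrations was equilibrated with 1 nM of 5′-radiolabelled RNA carrying 7 randomized nucleotides for 10 min in 50 µL. Unbound RNA was separated by 8% native PAGE and sequenced. Relative association constants came from read-count changes of each RNA species compared with the control reaction, normalised to the cognate motif.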

Row | Binder | binding signal
1 | B1 | 0.128 KA relative to UGCAUGU
2 | B2 | 0.0954 KA relative to UGCAUGU
3 | B3 | 0.147 KA relative to UGCAUGU
4 | B4 | 0.197 KA relative to UGCAUGU
5 | B5 | 0.13 KA relative to UGCAUGU
6 | B6 | 0.0864 KA relative to UGCAUGU
7 | B7 | 0.152 KA relative to UGCAUGU
8 | B8 | 0.128 KA relative to UGCAUGU
9 | B9 | 1.33 KA relative to UGCAUGU
10 | B10 | 0.492 KA relative to UGCAUGU
11 | B11 | 0.142 KA relative to UGCAUGU
12 | B12 | 0.954 KA relative to UGCAUGU
13 | B13 | 0.14 KA relative to UGCAUGU
14 | B14 | 0.0975 KA relative to UGCAUGU
15 | B15 | 0.124 KA relative to UGCAUGU
16 | B16 | 0.0928 KA relative to UGCAUGU

Row | Binder | binding signal
17 | B17 | 0.0573 KA relative to UGCAUGU
18 | B18 | 0.109 KA relative to UGCAUGU
19 | B19 | 0.947 KA relative to UGCAUGU
20 | B20 | 0.305 KA relative to UGCAUGU
21 | B21 | 0.38 KA relative to UGCAUGU
22 | B22 | 0.375 KA relative to UGCAUGU
23 | B23 | 0.347 KA relative to UGCAUGU
24 | B24 | 0.498 KA relative to UGCAUGU
25 | B25 | 0.265 KA relative to UGCAUGU
26 | B26 | 0.273 KA relative to UGCAUGU
27 | B27 | 0.0997 KA relative to UGCAUGU
28 | B28 | 0.149 KA relative to UGCAUGU
29 | B29 | 0.0903 KA relative to UGCAUGU
30 | B30 | 0.0825 KA relative to UGCAUGU
31 | B31 | 0.129 KA relative to UGCAUGU
